Screening results deposited in PubChem by The Scripps Research Institute Molecular Screening Center.
MITF primary – inhibitors of human MITF; O75030; AlphaScreen MITF homodimerization, bead proximity signal; inhibition, % at 2.6 µM; 650,000 tested, 0.91% active; AID 1259374; in the data active = inhibition above about 50%;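 also: 0% = vehicle wells with protein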
GPR151 ag – activates the human receptor GPR151; 650,000 tested, 1% active; activation, % at 11.2 µM; PathHunter beta-arrestin GPR151 cells, luminescence; AID 1508602; in the data active = activation above about 4.9%;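 also: 0% = median of compound wells and 100% = cells with positive control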
Target sequence (Q8TDV0 whole entry, looked up): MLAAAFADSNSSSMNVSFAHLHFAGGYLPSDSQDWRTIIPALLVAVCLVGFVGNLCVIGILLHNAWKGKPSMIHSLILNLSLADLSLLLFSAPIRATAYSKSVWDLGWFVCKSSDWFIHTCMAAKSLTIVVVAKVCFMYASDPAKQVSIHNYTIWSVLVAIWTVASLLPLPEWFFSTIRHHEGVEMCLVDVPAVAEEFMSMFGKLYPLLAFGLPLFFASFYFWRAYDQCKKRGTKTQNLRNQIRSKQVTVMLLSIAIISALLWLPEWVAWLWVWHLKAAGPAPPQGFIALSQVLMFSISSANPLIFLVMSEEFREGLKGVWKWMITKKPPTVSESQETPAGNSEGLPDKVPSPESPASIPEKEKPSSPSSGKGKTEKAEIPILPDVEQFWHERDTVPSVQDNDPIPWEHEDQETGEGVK
FBW7 act – activators of human E3 ligase FBW7. Q969H0. AlphaScreen FBW7–phospho-cyclin E peptide binding, activator screen. normalized activity (activation), % at 26.1 µM. 650,000 tested, 0.13% active. AID 1259310; in the data active = normalized activity above about 1.9%;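 also: purified mutant Fbw7 with reduced substrate affinity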
TEAD-YAP inh – TEAD-YAP interaction inhibition; HEK-TIYL cells, TEAD-Gal4/YAP UAS-luciferase luminescence; inhibition, % at 9.12 µM; 640,000 tested, 1.4% active; in the data active = inhibition above about 32%;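 also: 0% = median of test compound wells and 100% = reference inhibitor wells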
GPR151 conf act – human GPR151 activation, confirmation screen; 6,700 tested, under 10 active; AID 1508609; activation, % at 11.2 µM; shares compounds with GPR151 ag; GPR151 PathHunter beta-arrestin cells, luminescence, 90 min; % of EA-reagent control over plate median;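 active = mean percent activation across replicates above the confirmation screen cutoff of 4.91%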
GPR119 counter – GPR119 activation, counter-screen for GPR151 activators; GPR119 PathHunter beta-arrestin cells, luminescence, 90 min; 0 = compound-well median, 100 = enzyme-acceptor control; AID 1508611; activation, % at 11.2 µM; 6,700 tested, 0.3% active; shares compounds with GPR151 ag;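 active = mean percent activation in the counterscreen above 29.09%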;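 also: counterscreen on off-target GPR119 to flag nonselective hits from the GPR151 activator screen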
An asterisk follows results filed as active; x = no result shown; ! = a repeat was not active. Shown are actives, neighbours in structure and some others; about 3.4% of the full set was active somewhere.

SMILES | MITF primary | GPR151 ag | FBW7 act | TEAD-YAP inh | GPR151 conf act | GPR119 counter
O=C(O)c1ccc(NC2=C/C(=N/S(=O)(=O)c3ccccc3)c3ccccc3C2=O)cc1 | 9.1 | -3.0 | -0.1 | 0.2 | x | x
N#C/C(=C\c1cn(Cc2ccccc2)c2ccccc12)C(=O)NC1CC1 | 4.6 | 5.2* | -0.4 | -36.9 | 1.0 | 10.4
COc1ccc(/C=N\NC(=O)c2ccc([N+](=O)[O-])cc2)cc1Cl | 17.7 | 6.5* | 0.2 | 9.1 | 0.7 | 2.0
CCC(C)NC(=O)c1sc2nc(C)nc(N3CCC(C)CC3)c2c1C (configuration not stated) | 5.4 | 6.9* | -0.1 | -0.5 | 0.4 | -0.7
O=S(=O)(Nc1cc(Cl)c(O)c2ccccc12)c1cccs1 | 6.7 | 0.4 | -0.2 | -0.1 | x | x
CCc1cc(C(=O)Cc2ccc3c(c2)OCCCO3)c(O)cc1OC | -6.2 | 5.2* | 0.0 | -3.2 | -1.7 | -15.1
O=C(CCCn1cccc1)Nc1ccc(F)cc1F | 9.0 | 6.7* | 0.0 | 5.0 | -0.5 | 4.6
CCCCCCCCCCCCCCCC(=O)NCCO | -8.9 | 9.1*! | 0.3 | 11.4 | 0.0 | 10.6
Cc1nn(CC(=O)OCC(=O)NC(=O)c2ccc(OC(F)F)cc2)c(C)c1[N+](=O)[O-] | -11.3 | 6.6* | 0.0 | 0.3 | 0.8 | 4.9
COc1ccc(C2=NC(c3ccc(F)c(Br)c3)NC(c3ccccc3O)C2)cc1 (configuration not stated) | 1.4 | 0.1 | -0.1 | -52.4 | x | x
COc1ccccc1COCC(O)CN1CCC(C(N)=O)CC1 (configuration not stated) | 49.1 | -1.3 | -0.1 | 8.9 | x | x
COC(=O)c1ccc(CN2CCCCC2C)cc1 (configuration not stated) | 8.0 | 0.0 | 0.0 | 2.4 | x | x
O=[N+]([O-])c1ccc(Sc2n[nH]c(-c3ccncc3)n2)nc1 | 5.1 | -0.2 | -0.1 | 5.3 | x | x
Cc1nnsc1C(=O)N1C2CCC1CC(c1ccc(F)cc1)C2 (configuration not stated) | -19.4 | 12.2* | 0.1 | 16.0 | -0.4 | 1.2
CCOc1ccc(N2C(=O)c3ccccc3NC2c2ccccc2Cl)cc1 (configuration not stated) | 2.6 | 0.3 | -0.1 | 3.3 | x | x
Cc1nc(NS(C)(=O)=O)sc1C(=O)O | 10.9 | 5.0* | 0.0 | 8.3 | 0.3 | 4.8
CCCCCCN1C(=O)C2C(C(=O)Nc3ccc(C)c(Cl)c3)C3C=CC2(O3)C1C(=O)NC1CCCCC1 (configuration not stated) | -15.7 | -1.2 | -0.2 | -2.3 | x | x
Cc1cc(C)c(C(=O)C/C(=N/O)C(F)(F)F)c(=O)[nH]1 | 5.1 | 0.3 | 0.0 | -8.1 | x | x
COc1cccc(CN2CCN(C3CCN(Cc4ccccc4)CC3)CC2)c1 | 21.6 | 0.3 | 0.0 | 14.8 | x | x
O=C1C=C(NCc2cccs2)CC(c2ccccc2)C1 (configuration not stated) | -2.6 | -0.5 | -0.1 | 2.2 | x | x
O=C1CON(c2ccc(Cl)cc2)C(=O)N1 | 6.1 | 0.5 | 0.1 | 9.5 | x | x
O=C(CSc1nc(Nc2ccc(F)c(F)c2)c2ccccc2n1)c1ccc(F)cc1 | 4.7 | 5.1* | 0.1 | 13.2 | -0.9 | 0.4
COC(=O)c1ccc(/C=N/n2c(-c3cccnc3)n[nH]c2=S)cc1 | -4.6 | 2.6 | 0.0 | -11.1 | x | x
COc1ccccc1C(=O)NC1(C(F)(F)F)NC(=O)N(c2ccc(C)c(C)c2)C1=O (configuration not stated) | -0.6 | 7.3* | 0.5 | -5.5 | 0.4 | -6.5
Cn1c(=O)c2c(SCC(=O)O)nc(-c3ccco3)nc2n(C)c1=O | -13.8 | 0.2 | -0.1 | -13.2 | x | x
SMILES | MITF primary | GPR151 ag | FBW7 act | TEAD-YAP inh | GPR151 conf act | GPR119 counter
CC(=O)/C=C/c1ccc(OC(F)F)cc1 | 11.8 | 6.0* | 0.0 | 4.7 | -0.1 | -4.9
CCOc1ccc(C)cc1S(=O)(=O)n1c(C)nc2ccccc21 | -3.3 | 7.2* | -0.2 | 0.4 | 0.4 | 3.2
O=C(Nc1cc(Cl)ccc1Oc1ccc(Cl)c2ccccc12)c1cc(Cl)cc(Cl)c1O | 2.2 | 0.8 | -0.2 | 3.9 | x | x
CCCN(CCC)CCCN1C(=O)C2C(C(=O)Nc3cccc(SC)c3)C3C=CC2(O3)C1C(=O)NC1CCCCC1 (configuration not stated) | 1.7 | -1.2 | -0.2 | 8.9 | x | x
CC1(C)C=C(c2ccc(O)cc2)CC(C)(C)N1 | 9.2 | 5.6* | -0.1 | 3.5 | -0.5 | -1.7
Nc1c(Cl)cc(Cl)cc1C(=O)OCC(=O)N1CCCC1 | 4.5 | 7.5* | -0.1 | -6.4 | 1.6 | 5.2
O=C(C1CCCO1)N(c1ccc(Cl)cc1)C1C=CS(=O)(=O)C1 (configuration not stated) | 9.9 | 9.6* | 0.0 | -9.4 | 0.5 | 1.5
CCCc1ccc(C(=O)/C=C/N(C)C)cc1 | -7.1 | 5.7* | -0.1 | -5.3 | -0.7 | -0.7
COc1ccc(CCNc2nc(N3CCCC3)nc(N3CCCC3)n2)cc1OC | 17.9 | 5.1* | 0.4 | -17.7 | 0.9 | -8.2
O=C1C2CC=CCC2C(=O)N1CC(=O)N1N=C(c2ccc(Cl)cc2)CC1c1ccco1 (configuration not stated) | 9.7 | 6.6* | 0.1 | 5.5 | 1.5 | -5.9
N#C/C(=C\c1cccs1)C(=O)Nc1ccc([N+](=O)[O-])cc1Br | 7.1 | 6.4* | 0.0 | 0.0 | 1.0 | 6.5
CCc1ccccc1N(C(C)=O)C1C=CS(=O)(=O)C1 (configuration not stated) | 1.6 | 4.5 | -0.1 | 0.4 | x | x
CS(=O)(=O)N(CC(=O)N1CCN(c2ccc(F)cc2)CC1)c1ccc(Cl)cc1 | 5.6 | 5.6* | 0.1 | -1.7 | 0.0 | -3.2
Cn1c(SCc2ccccc2)nnc1C1CCCN1C(=O)c1ccc2c(c1)OCO2 (configuration not stated) | -15.5 | 5.9* | -0.1 | -2.1 | -0.6 | -6.7
Cc1ccccc1C(=O)N/N=C/c1ccc(O)c(O)c1 | 8.6 | -1.3 | -0.3 | -34.7 | x | x
c1ccc(-n2nnnc2NCC2COc3ccccc3O2)cc1 (configuration not stated) | -15.2 | 5.1* | 0.0 | 0.2 | -0.5 | -0.2
COCCNc1c(-c2ccc(C)cc2)c(=O)c1=O | -3.3 | 2.5 | -0.2 | -1.7 | x | x
Cc1ccc(Cl)cc1NC(=O)C(=O)N/N=C/c1ccccc1Cl | -8.3 | 0.2 | 0.0 | -3.6 | x | x
Brc1ccc2ncnc(Nc3cccc4ccccc34)c2c1 | 9.0 | 11.3* | 0.0 | 3.8 | 0.6 | -11.6
